Results taken from the supplement of paper PMC10849652.
Of roughly 7,900 targets only a part is listed; those with a hit were picked by preference. About 0.6% of all pairs of compound and target were hits.

Key:
Test in all cases: log2 fold change, soluble protein after heating vs DMSO (PISA); higher = thermal stabilisation; K562 cells, 10 uM, 30 min; active = over 0.2 and 3.5 SD of the protein, either way, in both replicates (recomputed)
[1] = compound: CC1=C(C=C(C=C1)NC(=O)C2=CC(=CC=C2)C(C)(C)C#N)NC3=CC4=C(C=C3)N=CN(C4=O)C
Procedure, shortened: (§1)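 K562 cells at 2×10^6 cells/mL were treated for 30 min with 10 μM compound, and aliquots were heated for 3 min over 48°C-58°C before pooling. Extraction used PBS with 0.5% NP-40 at 4°C, and soluble protein was the supernatant after 21,000xg for 90 min, measured by TMTpro 16plex LC-MS/MS with channel sums equalised. Thermal stability values, relative to control samples and from duplicates, are log2 fold changes.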

[2] = compound: CC1=C(C=C(C=C1)NC(=O)C2=CC(=CC=C2)N(C)C)NC(=O)C3=CC=C(C=C3)O
Procedure, shortened: as §1

[3] = compound: CC1=CC=C(C=C1)SC2=C3C=C(SC3=CN=C2)C(=O)N
Procedure, shortened: as §1

[4] = compound: CC1=NC(=CC=C1)C2=C(N=C(N2)C(C)(C)C)C3=CC4=NC=CN=C4C=C3
Procedure, shortened: as §1

Nexturastat A = compound: CCCCN(Cc1ccc(C(=O)NO)cc1)C(=O)Nc1ccccc1 [Nexturastat A]
Procedure, shortened: as §1

vemurafenib = compound: CCCS(=O)(=O)Nc1ccc(F)c(C(=O)c2c[nH]c3ncc(-c4ccc(Cl)cc4)cc23)c1F [vemurafenib]
Procedure, shortened: as §1

[5] = compound: CCCS(=O)(=O)Nc1ccc(F)c(C(=O)c2c[nH]c3ncc(Cl)cc23)c1F
Procedure, shortened: as §1

[6] = compound: CCCc1cc(C)[nH]c(=O)c1CNC(=O)c1cc(-c2ccnc(N3CCN(C)CC3)c2)cc2c1cnn2C(C)C
Procedure, shortened: as §1

givinostat = compound: CCN(CC)Cc1ccc2cc(COC(=O)Nc3ccc(C(=O)NO)cc3)ccc2c1 [givinostat]
Procedure, shortened: as §1

barasertib = compound: CCN(CCCOc1ccc2c(Nc3cc(CC(=O)Nc4cccc(F)c4)[nH]n3)ncnc2c1)CCOP(=O)(O)O [barasertib]
Procedure, shortened: as §1

Measured: log2 fold change

MIA2 (UniProt Q96PC5)
inactive: [1] 0.009 | [2] -0.012 | [3] -0.002 | [4] -0.016 | Nexturastat A 0.015 | vemurafenib 0.003 | [5] -0.062 | [6] 0.128 | givinostat 0.003 | barasertib 0.021

MAN2B2 (UniProt Q9Y2E5)
inactive: [1] 0.017 | [2] 0.049 | [3] 0.033 | [4] -0.056 | Nexturastat A -0.062 | vemurafenib -0.105 | [5] -0.17 | [6] 0.139 | givinostat 0.014 | barasertib 0.041

IRF2BPL (UniProt Q9H1B7)
UniProt Q9H1B7, sequence (Q9H1B7 whole entry, looked up): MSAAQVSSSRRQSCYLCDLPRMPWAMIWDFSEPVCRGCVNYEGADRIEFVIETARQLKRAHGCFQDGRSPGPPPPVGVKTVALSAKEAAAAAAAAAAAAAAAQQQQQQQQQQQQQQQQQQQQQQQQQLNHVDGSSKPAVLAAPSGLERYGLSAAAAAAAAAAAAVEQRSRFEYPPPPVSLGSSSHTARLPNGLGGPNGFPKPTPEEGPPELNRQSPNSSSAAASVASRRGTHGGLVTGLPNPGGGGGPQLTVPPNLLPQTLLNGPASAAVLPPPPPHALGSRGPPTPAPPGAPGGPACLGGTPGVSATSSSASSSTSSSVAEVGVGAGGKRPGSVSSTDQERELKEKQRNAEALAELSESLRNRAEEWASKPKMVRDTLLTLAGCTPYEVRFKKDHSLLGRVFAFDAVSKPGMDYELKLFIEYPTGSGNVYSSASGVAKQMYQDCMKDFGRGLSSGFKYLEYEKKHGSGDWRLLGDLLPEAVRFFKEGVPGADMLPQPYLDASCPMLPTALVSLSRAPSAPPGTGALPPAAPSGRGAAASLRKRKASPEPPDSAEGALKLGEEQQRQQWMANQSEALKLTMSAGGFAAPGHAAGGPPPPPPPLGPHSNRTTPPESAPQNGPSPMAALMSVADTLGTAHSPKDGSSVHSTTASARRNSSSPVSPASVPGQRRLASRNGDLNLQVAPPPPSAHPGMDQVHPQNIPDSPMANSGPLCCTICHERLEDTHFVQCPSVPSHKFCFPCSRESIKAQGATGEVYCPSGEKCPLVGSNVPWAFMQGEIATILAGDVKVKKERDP
inactive: [1] 0.013 | [2] -0.006 | [3] 0.015 | [4] 0.068 | Nexturastat A 0.038 | vemurafenib 0.014 | [5] 0.049 | [6] 0.008 | givinostat 0.05 | barasertib -0.044

KHDC4 (UniProt Q7Z7F0)
inactive: [1] -0.008 | [2] -0.055 | [3] 0.026 | [4] 0.071 | Nexturastat A 0.068 | vemurafenib 0.113 | [5] 0.017 | [6] 0.038 | givinostat 0.048 | barasertib 0.049

KNTC1 (UniProt P50748)
inactive: [1] -0.027 | [2] -0.003 | [3] -0.021 | [4] 0.026 | Nexturastat A 0.034 | vemurafenib 0.042 | [5] 0.036 | [6] 0.092 | givinostat 0.082 | barasertib 0.035

KEAP1 (UniProt Q14145)
inactive: [1] -0.024 | [2] 0.032 | [3] 0.005 | [4] -0.009 | Nexturastat A 0.038 | vemurafenib 0.054 | [5] 0.101 | [6] 0.004 | givinostat 0.034 | barasertib 0.082

LYN (UniProt P07948)
UniProt P07948, sequence (P07948 whole entry, looked up): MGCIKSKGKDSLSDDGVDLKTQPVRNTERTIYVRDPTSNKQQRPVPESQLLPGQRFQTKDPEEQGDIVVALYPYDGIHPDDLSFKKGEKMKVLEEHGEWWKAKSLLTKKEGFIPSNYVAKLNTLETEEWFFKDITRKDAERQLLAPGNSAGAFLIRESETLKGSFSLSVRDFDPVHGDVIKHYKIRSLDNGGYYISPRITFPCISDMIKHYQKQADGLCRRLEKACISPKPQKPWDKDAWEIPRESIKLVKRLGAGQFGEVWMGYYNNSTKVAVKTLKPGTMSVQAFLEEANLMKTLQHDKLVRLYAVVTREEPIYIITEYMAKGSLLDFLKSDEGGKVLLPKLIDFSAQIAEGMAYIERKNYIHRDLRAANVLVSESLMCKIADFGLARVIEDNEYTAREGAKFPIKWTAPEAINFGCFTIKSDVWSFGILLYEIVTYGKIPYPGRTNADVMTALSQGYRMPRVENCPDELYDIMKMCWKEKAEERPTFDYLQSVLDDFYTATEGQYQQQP
inactive: [1] 0.195 | [2] -0.053 | [3] -0.036 | [4] 0.037 | Nexturastat A 0.293 | vemurafenib -0.016 | [5] -0.143 | [6] -0.22 | givinostat 0.211 | barasertib -0.057

MAP4K4 isoform 3 (UniProt O95819)
inactive: [1] -0.166 | [2] 0.013 | [3] 0.022 | [4] 0.012 | Nexturastat A 0.033 | vemurafenib -0.007 | [5] 0.028 | [6] -0.02 | givinostat 0.017 | barasertib -0.012

IMMT isoform 4 (UniProt Q16891)
UniProt Q16891, sequence (Q16891 whole entry, looked up): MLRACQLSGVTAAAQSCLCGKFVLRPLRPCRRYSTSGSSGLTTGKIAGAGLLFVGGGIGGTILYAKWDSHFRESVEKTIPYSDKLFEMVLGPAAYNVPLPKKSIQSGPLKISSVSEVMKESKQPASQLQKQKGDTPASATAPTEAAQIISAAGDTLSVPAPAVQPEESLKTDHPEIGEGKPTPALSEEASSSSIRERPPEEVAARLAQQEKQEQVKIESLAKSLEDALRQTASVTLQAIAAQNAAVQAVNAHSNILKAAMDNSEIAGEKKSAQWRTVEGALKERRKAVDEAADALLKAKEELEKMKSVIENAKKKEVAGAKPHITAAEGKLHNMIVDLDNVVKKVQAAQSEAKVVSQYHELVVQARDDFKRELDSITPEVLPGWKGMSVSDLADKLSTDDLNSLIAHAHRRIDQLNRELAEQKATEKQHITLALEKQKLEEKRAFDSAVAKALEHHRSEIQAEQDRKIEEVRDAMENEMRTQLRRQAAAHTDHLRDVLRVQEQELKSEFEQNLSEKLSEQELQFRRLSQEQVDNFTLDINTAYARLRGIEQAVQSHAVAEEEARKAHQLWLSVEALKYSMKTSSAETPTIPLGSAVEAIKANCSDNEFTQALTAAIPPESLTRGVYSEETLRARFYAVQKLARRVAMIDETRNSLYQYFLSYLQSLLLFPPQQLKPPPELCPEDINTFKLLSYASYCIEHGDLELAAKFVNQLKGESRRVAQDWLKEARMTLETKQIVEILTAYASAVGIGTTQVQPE
inactive: [1] 0.009 | [2] 0.012 | [3] 0.032 | [4] 0.032 | Nexturastat A -0.027 | vemurafenib -0.007 | [5] 0.002 | [6] -0.045 | givinostat -0.022 | barasertib 0.001

MAPKAPK2 (UniProt P49137)
UniProt P49137, sequence (P49137 whole entry, looked up): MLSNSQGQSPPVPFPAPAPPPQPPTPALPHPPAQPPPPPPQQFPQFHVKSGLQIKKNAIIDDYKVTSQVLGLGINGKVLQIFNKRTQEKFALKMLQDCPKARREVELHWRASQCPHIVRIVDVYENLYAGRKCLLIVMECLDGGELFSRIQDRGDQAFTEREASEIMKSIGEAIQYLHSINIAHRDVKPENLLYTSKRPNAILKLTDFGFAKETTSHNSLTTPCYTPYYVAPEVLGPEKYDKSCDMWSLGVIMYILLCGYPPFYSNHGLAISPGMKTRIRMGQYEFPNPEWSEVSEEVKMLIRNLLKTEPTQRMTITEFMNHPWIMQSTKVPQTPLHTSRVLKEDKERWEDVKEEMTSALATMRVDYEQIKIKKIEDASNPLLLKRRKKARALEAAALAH
inactive: [1] 0.077 | [2] 0.082 | [3] -0.008 | [4] 0.019 | Nexturastat A -0.047 | vemurafenib 0.074 | [5] 0.045 | [6] 0.038 | givinostat 0.026 | barasertib -0.001

ITM2B (UniProt Q9Y287)
inactive: [1] 0.01 | [2] -0.052 | [3] 0.036 | [4] -0.046 | Nexturastat A -0.05 | vemurafenib -0.101 | [5] -0.016 | [6] -0.482 | givinostat 0.001 | barasertib 0.076

MAP2K2 (UniProt P36507)
UniProt P36507, sequence (P36507 whole entry, looked up): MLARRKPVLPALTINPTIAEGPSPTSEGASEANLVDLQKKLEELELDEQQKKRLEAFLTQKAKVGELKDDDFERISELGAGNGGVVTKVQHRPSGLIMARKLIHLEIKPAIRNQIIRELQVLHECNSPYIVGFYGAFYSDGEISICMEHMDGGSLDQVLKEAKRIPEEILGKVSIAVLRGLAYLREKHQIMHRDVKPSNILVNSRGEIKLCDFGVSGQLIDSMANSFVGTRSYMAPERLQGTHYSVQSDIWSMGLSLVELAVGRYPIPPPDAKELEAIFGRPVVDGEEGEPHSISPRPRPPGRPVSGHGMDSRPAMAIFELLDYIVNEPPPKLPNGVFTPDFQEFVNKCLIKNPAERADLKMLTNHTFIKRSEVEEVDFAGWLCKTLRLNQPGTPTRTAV
inactive: [1] -0.018 | [2] 0.013 | [3] 0.009 | [4] 0.028 | Nexturastat A -0.001 | vemurafenib -0.008 | [5] -0.002 | [6] 0.17 | givinostat 0.014 | barasertib 0.011

MAGEC2 (UniProt Q9UBF1)
inactive: [1] 0.017 | [2] 0.045 | [3] -0.046 | [4] 0.057 | Nexturastat A 0 | vemurafenib 0.035 | [5] 0.04 | [6] 0.005 | givinostat -0.013 | barasertib -0.005

LTO1 (UniProt Q8WV07)
inactive: [1] 0.021 | [2] -0.042 | [3] -0.021 | [4] -0.009 | Nexturastat A 0.245 | vemurafenib 0.101 | [5] 0.027 | [6] 0 | givinostat -0.121 | barasertib -0.04

MDC1 (UniProt Q14676)
UniProt Q14676, sequence (Q14676 whole entry, looked up): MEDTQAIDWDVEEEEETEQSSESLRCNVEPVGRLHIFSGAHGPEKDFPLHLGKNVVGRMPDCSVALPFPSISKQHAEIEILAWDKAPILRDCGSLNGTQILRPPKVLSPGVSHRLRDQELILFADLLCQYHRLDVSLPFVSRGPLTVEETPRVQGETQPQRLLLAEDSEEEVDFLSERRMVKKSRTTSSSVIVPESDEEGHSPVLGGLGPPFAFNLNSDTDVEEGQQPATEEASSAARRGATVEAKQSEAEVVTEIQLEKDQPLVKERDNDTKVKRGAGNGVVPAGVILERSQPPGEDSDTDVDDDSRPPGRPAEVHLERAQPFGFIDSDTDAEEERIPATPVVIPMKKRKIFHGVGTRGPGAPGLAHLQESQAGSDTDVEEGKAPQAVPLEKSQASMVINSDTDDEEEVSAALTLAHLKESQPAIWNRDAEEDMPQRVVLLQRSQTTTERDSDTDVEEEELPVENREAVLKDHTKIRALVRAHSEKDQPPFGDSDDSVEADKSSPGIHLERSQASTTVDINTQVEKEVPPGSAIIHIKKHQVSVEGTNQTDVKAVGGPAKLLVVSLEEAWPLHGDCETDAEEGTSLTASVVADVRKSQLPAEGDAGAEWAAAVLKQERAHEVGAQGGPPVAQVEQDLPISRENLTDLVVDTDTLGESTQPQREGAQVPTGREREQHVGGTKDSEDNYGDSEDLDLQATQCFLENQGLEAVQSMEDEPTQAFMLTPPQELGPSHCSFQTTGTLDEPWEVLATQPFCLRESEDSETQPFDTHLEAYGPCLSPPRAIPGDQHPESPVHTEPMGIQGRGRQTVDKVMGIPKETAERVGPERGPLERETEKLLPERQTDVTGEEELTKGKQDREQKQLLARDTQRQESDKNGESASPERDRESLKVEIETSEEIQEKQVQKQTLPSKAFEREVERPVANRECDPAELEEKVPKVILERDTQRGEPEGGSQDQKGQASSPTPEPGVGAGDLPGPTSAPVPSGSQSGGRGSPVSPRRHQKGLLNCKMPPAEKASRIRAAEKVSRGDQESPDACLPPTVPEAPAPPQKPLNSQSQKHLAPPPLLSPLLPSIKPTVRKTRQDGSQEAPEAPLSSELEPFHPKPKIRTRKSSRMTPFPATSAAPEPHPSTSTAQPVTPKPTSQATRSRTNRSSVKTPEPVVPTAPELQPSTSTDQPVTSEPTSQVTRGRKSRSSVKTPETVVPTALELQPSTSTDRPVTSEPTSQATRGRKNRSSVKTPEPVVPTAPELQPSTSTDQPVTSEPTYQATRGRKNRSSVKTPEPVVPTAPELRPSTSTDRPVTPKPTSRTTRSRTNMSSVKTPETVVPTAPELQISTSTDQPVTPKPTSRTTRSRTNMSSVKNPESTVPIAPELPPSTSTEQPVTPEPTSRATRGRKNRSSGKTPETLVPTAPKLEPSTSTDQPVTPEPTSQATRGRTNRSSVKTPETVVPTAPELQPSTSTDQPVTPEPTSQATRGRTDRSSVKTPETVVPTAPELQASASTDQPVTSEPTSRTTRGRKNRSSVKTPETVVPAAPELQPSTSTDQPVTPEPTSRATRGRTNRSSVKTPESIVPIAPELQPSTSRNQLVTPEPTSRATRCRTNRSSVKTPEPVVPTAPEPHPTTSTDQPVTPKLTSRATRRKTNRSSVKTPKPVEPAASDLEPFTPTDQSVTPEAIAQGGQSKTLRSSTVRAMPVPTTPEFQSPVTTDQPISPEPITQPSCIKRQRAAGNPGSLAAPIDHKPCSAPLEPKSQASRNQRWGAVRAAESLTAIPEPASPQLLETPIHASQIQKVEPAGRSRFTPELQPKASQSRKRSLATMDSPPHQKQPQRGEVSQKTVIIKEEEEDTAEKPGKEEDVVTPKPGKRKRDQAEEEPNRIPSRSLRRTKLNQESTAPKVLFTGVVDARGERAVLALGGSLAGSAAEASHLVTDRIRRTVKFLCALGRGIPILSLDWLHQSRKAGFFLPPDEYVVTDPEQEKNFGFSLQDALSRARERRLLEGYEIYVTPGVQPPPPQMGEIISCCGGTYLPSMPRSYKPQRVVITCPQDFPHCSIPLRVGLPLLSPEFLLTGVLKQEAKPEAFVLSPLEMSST
inactive: [1] -0.019 | [2] -0.037 | [3] -0.013 | [4] -0.076 | Nexturastat A 0.048 | vemurafenib -0.037 | [5] -0.008 | [6] 0.074 | givinostat 0.055 | barasertib -0.074

LMBRD2 (UniProt Q68DH5)
inactive: [1] -0.038 | [2] 0.016 | [3] 0.043 | [4] 0 | Nexturastat A 0.019 | vemurafenib -0.052 | [5] -0.03 | [6] 0.038 | givinostat 0.043 | barasertib 0.011
